Assay [1] in a line: Quantitative High-Throughput drug screen in 47 multiple myeloma cell lines against the NCATS MIPE library collection: XG6_PLB cell viability assay (AID 1919865). Further: nearly all actives have a fitted effect of over 40% in size. The method in brief: (§1)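 Plated at 500 cells per well, myeloma lines received MIPE 4.0 compounds by pin tool. Following 48 h culture at 37 °C, CellTiter-Glo luminescence gave viability relative to DMSO and media-only controls.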

Assay [2] can be described thus: Quantitative High-Throughput drug screen in 47 multiple myeloma cell lines against the NCATS MIPE library collection: XG1_PLB cell viability assay (AID 1919866). Further: nearly all actives have a fitted effect of over 35% in size. The method in brief: as §1
Assay [3] can be described thus: Quantitative High-Throughput drug screen in 47 multiple myeloma cell lines against the NCATS MIPE library collection: VP6_DJ cell viability assay (AID 1919867). Further: nearly all actives have a fitted effect of over 40% in size. The method in brief:
as §1

Assay [4] in a line: Quantitative High-Throughput drug screen in 47 multiple myeloma cell lines against the NCATS MIPE library collection: UTMC2_PLB cell viability assay (AID 1919868). Further: nearly all actives have a fitted effect of over 55% in size. The settings on record: CellTiter-Glo ATP luminescence, 48 h; viability (% of DMSO control): at 45.8 µM (top of the series). The procedure, abridged:
as §1

Assay [5] can be described thus: Quantitative High-Throughput drug screen in 47 multiple myeloma cell lines against the NCATS MIPE library collection: PE2_PLB cell viability assay (AID 1919869). Further: nearly all actives have a fitted effect of over 35% in size. The method in brief: as §1
The nature of assay [6]: Quantitative High-Throughput drug screen in 47 multiple myeloma cell lines against the NCATS MIPE library collection: PCM6_Riken cell viability assay (AID 1919870). Further: nearly all actives have a fitted effect of over 30% in size. The method in brief:
as §1

Assay [7] in a line: Quantitative High-Throughput drug screen in 47 multiple myeloma cell lines against the NCATS MIPE library collection: RPMI8226_ATCC cell viability assay (AID 1919871). Further: nearly all actives have a fitted effect of over 30% in size. The method in brief:
as §1

Assay [8] in a line: Quantitative High-Throughput drug screen in 47 multiple myeloma cell lines against the NCATS MIPE library collection: OPM2_DSMZ cell viability assay (AID 1919872). Further: nearly all actives have a fitted effect of over 30% in size. The method in brief:
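Viability readout: CellTiter-Glo luminescence following 5 min room-temperature incubation with reagent. Prior exposure: 48 h, 37C, humidified 5% CO2, 500 cells per well.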

Assay [9] can be described thus: Quantitative High-Throughput drug screen in 47 multiple myeloma cell lines against the NCATS MIPE library collection: KMS11_JCRBsus cell viability assay (AID 1919873). Further: nearly all actives have a fitted effect of over 50% in size. The procedure, abridged: as §1
Assay [10] can be described thus: Quantitative High-Throughput drug screen in 47 multiple myeloma cell lines against the NCATS MIPE library collection: KMS28BM_JCRB cell viability assay (AID 1919874). Further: nearly all actives have a fitted effect of over 35% in size. The procedure, abridged: as §1

SMILES strings stand for the structures. Results filed as inconclusive are left out. The source made the active and inactive calls. The call rests on the fitted dose curve; in most records, active means well fitted cell-killing curve with a large enough effect; inconclusive means small, poorly fitted or top-dose-only effect, or effect the other way; inactive means no such curve, though single readings can be large or run the other way.
Potency means the concentration at half of the fitted maximal effect.

In the case of `CN(C)Cc1cccc(N=C(c2ccccc2)c2c(O)[nH]c3cc(C(=O)N(C)C)ccc23)c1`, the Potency in assay [1] was 18.7 µM (active); in assay [2], 16.6 µM (active); in [3] it was 13.2 µM (active); in assay [4] it was 16.6 µM (active); in assay [5] it was 20.9 µM (active); in assay [6] it was 10.5 µM (active). Moreover, the Potency in [7] is 10.5 µM (active).
As to `COc1cc2nc(-c3ccc(N4CCN(C)CC4)cc3)nc(NCCN3CCOCC3)c2cc1OC`, the Potency in [1] is 0.166 µM (active); in assay [2] it was 0.0372 µM (active); in assay [3] it was 0.187 µM (active); in assay [4], 0.935 µM (active); in assay [5] it was 0.148 µM (active); in [6], 0.166 µM (active). In addition, the Potency is 0.0833 µM (active) in assay [7], 3.32 µM (active) in assay [8], 0.0935 µM (active) in assay [9] and 0.105 µM (active) in assay [10].
As to `CN1CCN(CCOc2cc(OC3CCOCC3)c3c(Nc4c(Cl)ccc5c4OCO5)ncnc3c2)CC1`, the Potency in assay [1] was 5.26 µM (active); in assay [2] it was 18.7 µM (active); in [3], 4.18 µM (active); in assay [5], 23.5 µM (active); in assay [6] it was 9.35 µM (active); in assay [9], 23.5 µM (active). In assay [8], the Potency entry is “inactive”.
As for `COc1cc(NC(=O)c2ccc(-c3ccc(Cl)cc3)o2)cc(OC)c1`, the Potency is 1.66 µM (active) in assay [1]; 3.32 µM (active) in assay [2]; 8.33 µM (active) in [3]; 5.9 µM (active) in [5]; 5.9 µM (active) in assay [6]. Moreover, the Potency entry in assay [7], in assay [9] and in [10] was “inactive” in each case.
As to `CC(C)C[C@H](CC(=O)O)C(=O)N[C@@H](Cc1c[nH]c2ccccc12)C(=O)N[C@@H](C)c1ccccc1`, the Potency result in assay [1], in assay [2], in assay [3], in [5], in assay [6] and in [8] was “inactive” each time. Further, the Potency entry in [9] is “inactive”.
As to `CCOC(=O)C1=C(N)Oc2ccc(Br)cc2C1C(C#N)C(=O)OCC` (stereo unspecified), the Potency is 18.7 µM (active) in assay [1]; 16.6 µM (active) in assay [2]; 16.6 µM (active) in assay [3]; 18.7 µM (active) in assay [4]; 20.9 µM (active) in [5]; 16.6 µM (active) in assay [6]. Moreover, the Potency in assay [7] is 26.4 µM (active); in [9], 23.5 µM (active); in assay [10], 20.9 µM (active).
`O=C(NCc1ccccc1)c1csc(Nc2ccncn2)n1`: the Potency in assay [1] was 18.7 µM (active); in assay [2], 16.6 µM (active); in assay [4], 16.6 µM (active); in assay [5], 13.2 µM (active); in assay [6], 8.33 µM (active); in assay [7], 20.9 µM (active). Also, the Potency in assay [9] is 26.4 µM (active); in assay [10], 18.7 µM (active).
Take `CCOC(=O)O[C@]1(C(=O)OCCl)CC[C@@H]2[C@H]3CCC4=CC(=O)C=C[C@]4(C)[C@@H]3[C@@H](O)C[C@@]21C`: the Potency entry in assay [1], in [2], in assay [5], in assay [6], in assay [8] and in assay [10] was “inactive” throughout. Besides, the Potency in assay [7] was 0.118 µM (active); in assay [9], 0.264 µM (active).
Regarding `CO[C@H]1C=CC=C(C)C(=O)NC2=CC(=O)C(NCCN(C)C)=C(C[C@@H](C)C[C@H](OC)[C@@H](O)[C@@H](C)C=C(C)[C@@H]1OC(N)=O)C2=O`, the Potency in [1] is 0.105 µM (active); in assay [2], 0.0372 µM (active); in assay [5], 0.0935 µM (active); in [6], 0.105 µM (active); in [7] it was 0.0469 µM (active); in assay [8] it was 0.0743 µM (active). Besides, the results for the Potency in assay [9] and in assay [10] were 0.0093 µM (active) and 0.166 µM (active), respectively.
For `O=c1[nH]cnc2c1ncn2[C@H]1CC[C@@H](CO)O1`, the Potency result in assay [1], in [2], in assay [5], in assay [6], in assay [7] and in assay [8] was “inactive” in each case. Also, the Potency result in assay [9] is “inactive”.
In the case of `C=CCc1ccc(O)c(-c2ccc(O)c(CC=C)c2)c1`, the Potency is 14.8 µM (active) in assay [1]; 18.7 µM (active) in assay [2]; 20.9 µM (active) in assay [3]; 18.7 µM (active) in assay [5]; 20.9 µM (active) in assay [6]; 23.5 µM (active) in assay [10].
In the case of `CC[C@H]1OC(=O)[C@H](C)C(=O)[C@H](C)[C@@H](O[C@H]2O[C@H](C)C[C@H](N(C)C)[C@@H]2O)[C@](C)(OC)C[C@@H](C)C(=O)[C@H](C)[C@H]2N(CCCCn3cnc(-c4cccnc4)c3)C(=O)O[C@]12C`, the Potency is 4.69 µM (active) in assay [1], 11.8 µM (active) in assay [3], 18.7 µM (active) in assay [7] and 16.6 µM (active) in assay [9]. Also, the Potency result in assay [2] and in [10] was “inactive” in each case.
On to `O=C(Nc1cc(Cl)cc2c1[nH]c1cnccc12)c1cccnc1`, for which the Potency in assay [1] is 2.64 µM (active); in assay [2] it was 5.26 µM (active); in assay [3] it was 7.43 µM (active). The Potency entry in assay [8] and in assay [9] was “inactive” throughout.
Consider `O=C(OCC#CCSc1nnc(-c2cccc3ccccc23)o1)c1cc2ccccc2s1`, for which the Potency result in assay [1], in [2], in assay [3], in [5], in [8] and in assay [9] was “inactive” throughout. Moreover, the Potency in assay [10] was 3.32 µM (active).
For `C[C@]12CC[C@@H]3c4ccc(O)cc4CC[C@H]3[C@H]1C[C@@H](O)[C@H]2O`, the Potency in assay [1] is 5.9 µM (active). The Potency entry in assay [2], in assay [4], in assay [8] and in assay [10] was “inactive” each time.
For the compound `CCC(CC)[C@H](NC(C)=O)[C@@H]1[C@H](O)[C@@H](C(=O)O)C[C@@H]1N=C(N)N`, the Potency result in [1], in assay [2], in assay [5], in assay [6], in [7] and in [8] was “inactive” throughout. Further, the Potency entry in assay [9] is “inactive”.
For `N#CC(=C(N)Sc1ccccc1N)C(C#N)=C(N)Sc1ccccc1N`, the Potency in [1] was 14.8 µM (active); in assay [2] it was 9.35 µM (active); in assay [4], 8.33 µM (active); in assay [5] it was 18.7 µM (active); in assay [7], 10.5 µM (active); in [9], 8.33 µM (active). For the same compound, in assay [8], the Potency entry is “inactive”.
`O=C1c2ccccc2-[n+]2ccc3c([nH]c4ccccc43)c21`: the Potency in assay [1] was 1.48 µM (active); in assay [2] it was 1.05 µM (active); in [4] it was 1.32 µM (active); in [5] it was 1.87 µM (active); in assay [6], 0.59 µM (active); in assay [7] it was 2.96 µM (active). The Potency in [8] is 2.64 µM (active); in [9], 1.05 µM (active); in assay [10], 1.32 µM (active).
